ST2 inh = IL1RL1 inhibition. actives 2.3% (n = 78,000). inhibition, % for hits at 17 µM. Q01638. AlphaLISA ST2-Fc/biotin-IL-33 interaction, 1 h; in the data active means inhibition above about 30%
Target sequence (Q01638 whole entry, looked up): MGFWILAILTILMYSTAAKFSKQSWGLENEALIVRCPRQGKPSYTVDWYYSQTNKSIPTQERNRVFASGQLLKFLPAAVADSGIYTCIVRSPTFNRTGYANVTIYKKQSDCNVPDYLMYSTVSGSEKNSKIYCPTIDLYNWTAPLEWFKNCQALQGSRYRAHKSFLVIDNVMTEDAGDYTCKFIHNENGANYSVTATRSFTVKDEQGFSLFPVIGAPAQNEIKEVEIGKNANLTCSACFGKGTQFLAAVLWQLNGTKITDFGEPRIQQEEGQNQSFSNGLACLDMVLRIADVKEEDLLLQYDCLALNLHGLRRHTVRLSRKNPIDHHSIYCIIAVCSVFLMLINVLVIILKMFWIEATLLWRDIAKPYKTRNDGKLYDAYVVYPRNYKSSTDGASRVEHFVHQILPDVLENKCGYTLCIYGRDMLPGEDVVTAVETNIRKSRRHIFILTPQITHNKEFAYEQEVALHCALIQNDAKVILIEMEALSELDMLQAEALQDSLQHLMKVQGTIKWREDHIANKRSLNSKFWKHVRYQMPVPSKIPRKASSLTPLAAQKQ
Numbers without * were called inactive; i = inactive; ! = not active in a repeat. Many of the other results were omitted from the sample, so hits are more common in it than they were.

SMILES | ST2 inh
COc1ccc(F)c(CN2CCCC3(CCN(C(=O)CCn4ccc(=O)[nH]c4=O)C3)C2)c1 (configuration not stated) | i
Cc1ccc(N=Cc2ccc(N(C)C)c([N+](=O)[O-])c2)cc1 | i
CC(C)(C)c1nnc2n(c1=O)N=C(c1cccc([N+](=O)[O-])c1)CS2 | i
Cc1cc(C)n(CCC(=O)NCCc2c[nH]c3ccccc23)c(=O)n1 | i
c1ccc(COc2cccc(CN3CCN(c4ncccn4)CC3)c2)cc1 | i
COc1ccc(N=Cc2ccc(Br)c([N+](=O)[O-])c2)cc1 | 38.0%*
CC(C)C(=O)Nc1cccnc1-c1cccc2c1CCNC2 | i
O=C(/C=C/c1ccccc1)Nc1cc2ccccc2oc1=O | i
O=C(c1cccn2c(=O)c3cc4ccccc4cc3nc12)N1CC=C(c2ccccc2)CC1 | i
COCCn1c(CNS(=O)(=O)c2cnn(C(F)F)c2C)nc2cccnc21 | i
C(=C\c1nnc(-c2ccccc2)o1)/c1ccccc1 | 34.0%*
N#Cc1c(NC(=O)c2cc(-c3ccc(F)cc3)on2)sc2c1CCC2 | i
CC(=O)Nc1ccc(CC(C(=O)O)c2ccccc2)cc1 (configuration not stated) | i
CC1CC(=O)C2=C(C1)OC(N)=C(C#N)C2c1ccc(F)cc1F (configuration not stated) | i
CN1CCN(c2nc3c(c(=O)n(C)c(=O)n3C)n2CCSc2nc3ccccc3o2)CC1 | i
O=C(Nc1ccccn1)c1ccc2c(c1)C(=O)N(c1cccc([N+](=O)[O-])c1)C2=O | 30.0%*
CCC(C)n1c(=N)c(C(=O)NC2CCCCC2)cc2c(=O)n3cccc(C)c3nc21 (configuration not stated) | i
CC(C)c1ccc(NC(=O)O[C@@H]2CO[C@H]3[C@@H]2OC[C@@H]3NC(=O)Nc2cccc(C#N)c2)cc1 | i
Cc1nc2ncccn2c1C(=O)NCc1cnc2c(c1)CCC2 | i
COc1ccc([N+](=O)[O-])cc1NC(=O)c1ccoc1C | i
Cc1ccc(CN(C(=O)c2cn(-c3ccccc3)nn2)C2CCCC2)s1 | i
COc1ccc(/C=C2\N=C(c3cccc(I)c3)OC2=O)cc1 | 31.0%*
O=C1Nc2ccccc2N(O)N1c1ccccc1Cl | i
Cn1c(=O)n(C)c2cc(N=Cc3cccc([N+](=O)[O-])c3)ccc21 | i
CCN(Cc1ccccc1)Cc1ccc(NC(C)=O)cc1 | i
SMILES | ST2 inh
CN1CCN([C@@H]2[C@H](O)[C@H](CO)O[C@@H]2CNC(=O)c2cccc(F)c2)CC1 | 32.0%*
Cc1ccccc1OCCCN1CCOCC1 | i
N=C1SCCN1CC(=O)c1ccc(Br)cc1 | 48.0%*!
OCCSc1nc2ccccc2s1 | i
Cc1[nH]n(-c2cccc(Cl)c2)c(=O)c1C=Nc1ccc(I)cc1 | i
O=S(=O)(Nc1ccc(Cl)cc1)c1cccc2cccnc12 | i
O=S(=O)(c1ccccc1)c1cccc(S(=O)(=O)N2CCOCC2)c1 | i
CC(C)c1ccc(NC2CCCN(C(=O)CCc3cnccn3)C2)cc1 (configuration not stated) | i
O=C(Nc1cccc(-c2ccco2)c1)C1CCN(Cc2cccn2-c2ccccn2)CC1 | 32.0%*
N#Cc1c(N)n(-c2ccc(Cl)cc2)c2nc3ccccc3nc12 | i
Cc1c(NC(=O)c2ccccc2)cccc1[N+](=O)[O-] | i
COc1ccc(Br)cc1/C=C1N=C(/C=C/c2ccccc2OC)OC\1=O | i
COc1ccc(CNC(=O)NCCc2nc3cccnc3n2Cc2ccccc2)cc1 | 63.0%*
CCOc1ccccc1C1C(C#N)=C(N)Oc2cc(O)c(Cl)cc21 (configuration not stated) | i
CCN(CC1CCCN(CCc2cccc(F)c2)C1)C(=O)c1ccc2[nH]ccc2c1 (configuration not stated) | i
Cn1c(=O)c(N)c2c3c(cccc31)C(=O)c1ccccc1-2 | 31.0%*
Cc1ccc([N+](=O)[O-])cc1N1C(=O)Nc2cc(Cl)c(Cl)cc2N1O | i
COCCCn1c(=N)c(C(=O)NC2CCCC2)cc2c(=O)n3cccc(C)c3nc21 | i
COc1cccc(C(=O)Nc2ccc(C)c(OCc3cc(=O)n4cccc(C)c4n3)c2)c1 | 31.0%*
O=C(O)CCC(C(=O)O)N1C(=O)c2ccccc2C1=O (configuration not stated) | i
Cc1ccc2oc(=O)n(CCc3n[nH]c(CCc4ccccc4)n3)c2c1 | i
Cc1cc(C)c(S(=O)(=O)n2cnc3ccccc32)c(C)c1 | i
COc1ccc(NC(=O)c2cnc3n(c2=O)CCS3)c(OC)c1 | i
O=C1S/C(=C\c2ccc(O)cc2)C(=O)N1c1ccc(O)cc1 | i
COc1ccc2cc3cc(C(=O)Nc4ccc(OC)c(OC)c4)oc3nc2c1 | i
SMILES | ST2 inh
COc1ccc2cc3cc(C(=O)Nc4cccnc4)oc3nc2c1 | i
COc1cc(CN2C(=O)c3ccc(F)cc3C2=O)cc(OC)c1OC | i
Cc1ccc(S(=O)(=O)N=C2C=CC(=O)c3ccccc32)c(C)c1 | 61.0%*
O=CNC(=O)Cc1ccc(O)cc1 | i
O[C@@H]1C[C@@H](c2nc(-c3ccccc3)no2)N(Cc2c[nH]c3ccccc23)C1 | 38.0%*
O=c1ccc(-c2ccc(OC(F)(F)F)cc2)c2n1C[C@H]1C[C@@H]2CN(S(=O)(=O)c2cccs2)C1 | i
COc1ccc(C(=O)/C=C(\C)c2ccc(OC)cc2)cc1 | 43.0%*
CN1CCN(Cc2cc([N+](=O)[O-])ccc2O)CC1 | i
Cc1ccc(C(NC(=O)CN2C(=O)c3ccccc3C2=O)c2ccccc2)cc1 (configuration not stated) | i
O=C1NC(=Nc2ccccc2Cl)S/C1=C/c1ccc([N+](=O)[O-])cc1 | 31.0%*
CCOC(=O)c1c(NC(=O)C(C)Oc2ccc(F)cc2)sc(C(C)=O)c1C (configuration not stated) | i
N#CC(c1ccccc1)C(C#N)c1ccccc1 (configuration not stated) | i
Oc1ccccc1-c1nnc2n1N=C(c1ccc(Br)cc1)CS2 | i
O=C(O)c1ccc(N=Cc2cc(Br)ccc2O)cc1 | i
Cc1c(N)cccc1-c1nc2cc(Cl)ccc2o1 | i
O=C(N/C(=C\c1ccc2c(c1)OCO2)C(=O)N1CCOCC1)c1ccccc1Cl | i
COc1ccc(CC2SC(=Nc3ccccc3)NC2=O)cc1 (configuration not stated) | 31.0%*
CCOC1=NC2Nc3ccccc3N(CC)C2C1c1ccc([N+](=O)[O-])cc1 (configuration not stated) | i
O=C1CSc2ccc(C(=O)NCCCN3CCN(Cc4ccccc4)CC3)cc2N1 | i
N[C@@H](Cc1c[nH]c2ccccc12)C(=O)O | i
CCCCOc1ccc(C2=N/C(=C\c3ccc(N(C)C)cc3)C(=O)O2)cc1 | 37.0%*
COc1ccc(COCC(O)CN2CCN(c3ccccc3F)CC2)cc1OC (configuration not stated) | i
O=C(CS(=O)(=O)c1ccccc1)N[C@H]1CCN2C(=O)[C@@H](Cc3ccc(O)cc3)NC(=O)[C@@H]2C1 | i
CN(C)c1ccc(/C=c2\sc3nc4ccccc4n3c2=O)cc1 | i
O=[N+]([O-])c1ccc(/C=C/c2ccc3ccccc3n2)o1 | 67.0%*
COc1ccc2cc3cc(C(=O)Nc4ccc(OC)c(Cl)c4)oc3nc2c1 | 31.0%*
O=C(CCC1=NS(=O)(=O)c2ccccc2N1)NC1CCCCCC1 | i
O=S(=O)(N=C(c1ccccc1F)N1CCOCC1)c1ccccc1 | i
O=C(Nc1ccc(F)c(F)c1)c1cnccn1 | i
O=C(CS(=O)(=O)c1cn(Cc2cccc(F)c2)c2ccccc12)N1CCc2ccccc21 | i
